# Data as given in PubChem BioAssay.
# A number with no mark means an inactive call. The rule behind the calls is not given here.
# System: Aerobactin synthetase IucA (Klebsiella pneumoniae hvKP1)
# Test: Biochemical IucA enzyme inhibition primary screen of the Spectrum library (AID 1346200);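 note: 100% = wells without compound and 0% = wells lacking enzyme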
# Conditions: malachite green pyrophosphate, A620, at 8 µM, hits give low values
row,SMILES,activity remaining
1,C=CC(C1=CC(=O)C=CC1=O)c1ccccc1 (stereo unspecified),119%
2,CCOC(=O)c1ccc(N)cc1,113%
3,COc1ccc(CC(=O)c2ccc(O)cc2O)cc1,111%
4,O[C@H]1[C@H](O)[C@@H](O)C2OC[C@H]1O2,119%
5,Cc1cccc(CN2CCN(C(c3ccccc3)c3ccc(Cl)cc3)CC2)c1 (stereo unspecified),95.5%
6,CCN1CCN(C(=O)NC(C(=O)NC2C(=O)N3C(C(=O)O)=C(CSc4nnnn4C)CSC23)c2ccc(O)cc2)C(=O)C1=O (stereo unspecified),125%
7,O=c1cc(-c2ccccc2)oc2c(O)c(O)ccc12,92.5%
8,O=C(/C=C/C(=O)Oc1ccccc1C(=O)O)Oc1ccccc1C(=O)O,92%
9,CC1(C)S[C@@H]2[C@H](NC(=O)[C@H](N)c3ccccc3)C(=O)N2[C@H]1C(=O)O,101%
10,CC[C@@H]1OC(=O)C[C@@H](O)[C@H](C)[C@@H](O[C@@H]2O[C@H](C)[C@@H](O)[C@H](N(C)C)[C@H]2O)[C@@H](CCN2C[C@H](C)C[C@H](C)C2)C[C@@H](C)C(=O)/C=C/C(C)=C\[C@@H]1CO[C@@H]1O[C@H](C)[C@@H](O)[C@@H](OC)[C@H]1OC,112%
11,O[N+]1=CC=CCC1=S.On1ccccc1=S.[Zn],92.5%
12,CCC(/C=C/[C@@H](C)[C@H]1CCC2C3CC=C4C[C@@H](O)CC[C@]4(C)C3CC[C@@]21C)C(C)C (stereo partly specified),101%
13,C[C@@H]1O[C@@H](OC[C@H]2OC(Oc3c(-c4ccc(O)c(O)c4)oc4cc(O)cc(O)c4c3=O)[C@H](O)[C@@H](O)[C@@H]2O)[C@H](O)[C@H](O)[C@H]1O (stereo partly specified),101%
14,C[C@H](N)[C@H](O)c1cccc(O)c1,115%
15,C[C@H]1OC(n2cc(F)c(=O)[nH]c2=O)C(O)[C@@H]1O (stereo partly specified),121%
16,CCC(=O)OCC(=O)[C@@]1(OC(=O)CC)[C@H](C)CC2C3C([C@@H](O)C[C@@]21C)[C@@]1(C)C=CC(=O)C=C1C[C@H]3Cl (stereo partly specified),106%
17,CC(C)c1nc(N(C)S(C)(=O)=O)nc(-c2ccc(F)cc2)c1/C=C/[C@@H](O)C[C@@H](O)CC(=O)O,124%
18,O=C(O)c1ccccc1Nc1cccc(C(F)(F)F)c1,116%
19,Cn1c(=O)[nH]c(=O)c2[nH]cnc21,109%
20,CC1C/C=C/C=C/C=C/C=C/C(O[C@@H]2O[C@H](C)[C@@H](O)[C@H](N)[C@@H]2O)CC2OC(O)(CC(O)CC3OC3/C=C/C(=O)O1)CC(O)C2C(=O)O (stereo partly specified),118%
21,CCn1cc(C(=O)O)c(=O)c2cc(F)c(N3CCNCC3)cc21,115%
22,CCN(CC)C(C)CN1c2ccccc2Sc2ccccc21 (stereo unspecified),109%
23,OC1=Cc2c(O)cc(O)cc2OC1(O)c1ccc(O)c(O)c1 (stereo unspecified),81.3%
24,O=C(/C=C/c1ccc(O)cc1)c1ccccc1O,109%
25,COc1ccc(/C=C/C(=O)c2ccc(O)cc2O)cc1OC,93.4%
26,CC(=O)O[C@@H]1CC2C(C)(C)C(=O)C=C[C@]2(C)C2CC[C@@]3(C)[C@H](c4ccoc4)OC(=O)[C@H]4O[C@]43[C@@]21C (stereo partly specified),104%
